Records with an inconclusive call do not appear. Unmarked numbers belong to inactive results. Active and inactive are the calls of the source. Calls come from the whole dose curve; as a rule, active = well fitted activation curve with a large enough effect in the repeat runs; inconclusive = weak or mixed curves; inactive = flat fitted curve, though single readings scatter.

Consider 14 molecules from PubChem BioAssay (Tox21).
% is set by controls: 0 for no effect and ±100 for the full control effect; potency is the fitted concentration of half-maximal effect.

For the assay, the target named is Nuclear receptor subfamily 1 group I member 2 (Homo sapiens) (UniProt O75469). The assay can be described thus: Human pregnane X receptor (PXR) activation by small molecules, qHTS assay (AID 1346985). Note: nearly all actives have a fitted effect of over 40% in size. Conditions: DPX-2 HepG2 CYP3A4-luciferase, 24 h; series mostly up to 38.3 µM; activation: at the top concentration. From the text: National Center for Advancing Translational Sciences [NCATS]
NIH Chemical Genomics Center [NCGC]
U.S. Environmental Protection Agency [EPA]
National Institutes of Environmental Health Sciences [NIEHS]
National Toxicology Program [NTP]
The Pregnane X receptor (PXR), a ligand activated nuclear receptor plays a critical role in the regulation of genes involved in drug metabolism and transporters. Activation of PXR may be involved in the unwanted adverse drug-drug interactions. […] Therefore, identification of compounds with the potential for PXR activation can be of importance in improving the efficacy of drugs with less toxicity and avoiding drug-drug interactions.
DPX-2 (Puracyp, Inc.) cell lines, used for screening against human PXR activation has HepG2 cells co-transfected with a PXR response element and a luciferase construct containing CYP3A4 promoter. Increase in luciferase activity can be used to identify the compounds that activate the PXR pathway.
DPX-2 cells were dispensed at 2,000 cells per well in 5uL of assay medium into white, solid-bottom 1536-well plates using a Multidrop Combi dispenser (Thermo Scientific). The assay plates were incubated at 37C for 5hr before transferring 23nL of test compounds dissolved in DMSO and positive control via Pintool station (Wako). The assay plates were incubated at 37C for 24hr. Then 5ul One-Glo assay reagent (Promega) was added to each plate by a Flying Reagent Dispenser (FRD, Aurora Discovery) and following 30 min incubation at room temperature, luciferase activity was quantified on a ViewLux plate reader (Perkin Elmer).
For the molecule `CN1CCc2cc(Cl)c(O)cc2[C@H]2c3ccccc3CC[C@@H]21`, the Potency was 2.24 µM (active).
As to `Clc1ccc(C2(Cn3cncn3)OCCO2)c(Cl)c1`, the “activation” value is -1.46%.
Consider `C[N+]1(C)[C@@H]2CC[C@H]1CC(OC(=O)C(CO)c1ccccc1)C2` (some centres undefined), for which the Potency result is “inactive”.
With `COc1ccc(Cc2nccc3cc(OC)c(OC)cc23)cc1OC`, the “activation” value is 14.5% [at 17.1 µM].
The same measure, in the same setting: as for `CCN(CC)C(=S)S`, the figure is -5.04%.
As for `ClC1=C(Cl)[C@]2(Cl)[C@@H]3[C@H]4C[C@H]([C@@H]5O[C@H]45)[C@@H]3[C@@]1(Cl)C2(Cl)Cl`, the Potency is 25.1 µM (active).
For the molecule `CNC(C)(C)Cc1ccccc1`, the “activation” value was -4.6% [at 17.1 µM].
Same read-out and setting: the figure for `COc1c2c(cc3c1OCO3)CCN(C)C2` is 9.71% [at 17.1 µM].
In the case of `CCN(CC)CCN1C(=O)CN=C(c2ccccc2F)c2cc(Cl)ccc21`, the Potency was 14.1 µM (active).
For `CN1C(=O)[C@@H](NC(=O)c2cc3ccccc3[nH]2)N=C(c2ccccc2)c2ccccc21`, the “activation” value was 24.5%.
Take `CC(C)C(Br)C(=O)NC(N)=O` (centres undefined): the “activation” value was -1.71%.
The same measure, in the same setting: the figure for `CC(Cc1ccc(O)cc1)NCC(O)c1cc(O)cc(O)c1` (centres undefined) is 8.23%.
For `CC[C@]1(O)CC[C@H]2[C@@H]3CCC4=CCCC[C@@H]4[C@H]3CC[C@@]21C`, the Potency is 8.91 µM (active).
`[O]=[Cr](=[O])([OH])[O][Cr](=[O])(=[O])[OH]`: the Potency entry was “inactive”.
